These results are taken from PubChem BioAssay (NCATS).

Results filed as inconclusive are left out. A number with no mark means an inactive call. The source made the active and inactive calls. Calls follow the shape of the dose curve; as a rule, active = well fitted cell-killing curve with a large enough effect; inconclusive = small, poorly fitted or top-dose-only effect, or effect the other way; inactive = no such curve, though single readings can be large or run the other way.

Test [1] is described as follows: Quantitative High-Throughput drug screen in 47 multiple myeloma cell lines against the NCATS MIPE library collection: U266_ATCC cell viability assay (AID 1919864). Also: nearly all actives have a fitted effect of over 35% in size. In short, it runs like this:
(§1)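 Plated at 500 cells per well, myeloma lines received MIPE 4.0 compounds by pin tool. Following 48 h culture at 37 °C, CellTiter-Glo luminescence gave viability relative to DMSO and media-only controls.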

Test [2] is described as follows: Quantitative High-Throughput drug screen in 47 multiple myeloma cell lines against the NCATS MIPE library collection: XG6_PLB cell viability assay (AID 1919865). Also: nearly all actives have a fitted effect of over 40% in size. In short, it runs like this: as §1
Test [3] in a line: Quantitative High-Throughput drug screen in 47 multiple myeloma cell lines against the NCATS MIPE library collection: XG1_PLB cell viability assay (AID 1919866). Also: nearly all actives have a fitted effect of over 35% in size. The essentials: as §1
Test [4] is described as follows: Quantitative High-Throughput drug screen in 47 multiple myeloma cell lines against the NCATS MIPE library collection: VP6_DJ cell viability assay (AID 1919867). Also: nearly all actives have a fitted effect of over 40% in size. The essentials: as §1
Test [5] can be described thus: Quantitative High-Throughput drug screen in 47 multiple myeloma cell lines against the NCATS MIPE library collection: UTMC2_PLB cell viability assay (AID 1919868). Also: nearly all actives have a fitted effect of over 55% in size. The note with it: CellTiter-Glo ATP luminescence, 48 h; viability (% of DMSO control): at 45.8 µM (top of the series). In short, it runs like this: as §1
(In general: In ATP-based viability assays light output follows the ATP content of the culture.)

Test [6] is described as follows: Quantitative High-Throughput drug screen in 47 multiple myeloma cell lines against the NCATS MIPE library collection: PE2_PLB cell viability assay (AID 1919869). Also: nearly all actives have a fitted effect of over 35% in size. The essentials:
as §1

The nature of test [7]: Quantitative High-Throughput drug screen in 47 multiple myeloma cell lines against the NCATS MIPE library collection: OPM2_DSMZ cell viability assay (AID 1919872). Also: nearly all actives have a fitted effect of over 30% in size. In short, it runs like this: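 CellTiter-Glo ATP luminescence gave viability after 48 h compound treatment at 37C of 500 multiple myeloma cells per well. Normalisation used DMSO-only wells as 100% and media-only wells as 0% viability; primary qHTS of approved and investigational drugs.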

Test [8] can be described thus: Quantitative High-Throughput drug screen in 47 multiple myeloma cell lines against the NCATS MIPE library collection: KMS11_JCRBsus cell viability assay (AID 1919873). Also: nearly all actives have a fitted effect of over 50% in size. The essentials: as §1
A short description of test [9]: Quantitative High-Throughput drug screen in 47 multiple myeloma cell lines against the NCATS MIPE library collection: SKMM1_PLB cell viability assay (AID 1919863). Also: nearly all actives have a fitted effect of over 35% in size. The note with it: SKMM1 myeloma viability, CellTiter-Glo ATP, 48 h; viability: hits give low values. In short, it runs like this:
as §1

Test [10] is described as follows: Quantitative High-Throughput drug screen in 47 multiple myeloma cell lines against the NCATS MIPE library collection: RPMI8226_ATCC cell viability assay (AID 1919871). Also: nearly all actives have a fitted effect of over 30% in size. In short, it runs like this:
as §1

Test [11] can be described thus: Quantitative High-Throughput drug screen in 47 multiple myeloma cell lines against the NCATS MIPE library collection: KMS28BM_JCRB cell viability assay (AID 1919874). Also: nearly all actives have a fitted effect of over 35% in size. In short, it runs like this:
as §1

The nature of test [12]: Quantitative High-Throughput drug screen in 47 multiple myeloma cell lines against the NCATS MIPE library collection: PCM6_Riken cell viability assay (AID 1919870). Also: nearly all actives have a fitted effect of over 30% in size. In short, it runs like this: as §1
Potency is read from the fitted curve at half-maximal effect.

With `C[C@]12CC[C@@H]3c4ccc(O)cc4C[C@@H](CCCCCCCCCS(=O)CCCC(F)(F)C(F)(F)F)[C@H]3[C@H]1CC[C@H]2O` (some centres not stated), the Potency entry in test [1], in test [3], in test [4], in test [5], in [6] and in [7] was “inactive” each time. Further, the Potency in test [2] was 6.62 µM (active); in test [8], 2.09 µM (active).

Regarding `NC(=O)NN=Cc1ccc([N+](=O)[O-])o1`, in test [9], the viability was 122%. Besides, the Potency entry in test [10], in test [7], in test [8] and in test [11] was “inactive” in each case.

As for `CC(C)(C)NC(=O)Nc1cccc(Nc2ncc(F)c(NC(C)(C)CO)n2)c1`, the Potency entry in test [1], in [10] and in test [11] was “inactive” in each case. Besides, the Potency in test [2] is 20.9 µM (active); in [3], 3.72 µM (active); in [6], 18.7 µM (active); in test [7] it was 16.6 µM (active).

For `CC(=NNC(=S)N1CCC1)c1ccccn1`, the Potency in test [9] was 0.0059 µM (active); in test [10] it was 0.0042 µM (active); in test [7], 0.0074 µM (active); in [8] it was 0.0033 µM (active); in test [11], 0.0083 µM (active). The Potency entry in test [5] and in test [6] was “inactive” throughout.

For `CCS(=O)(=O)N1CC(CC#N)(n2cc(-c3ncnc4[nH]ccc34)cn2)C1`, the Potency in test [1] was 23.5 µM (active); in [2], 2.09 µM (active); in [3] it was 0.332 µM (active); in [12], 5.9 µM (active); in test [11] it was 23.5 µM (active).

As to `O=c1cc(-c2ccccc2)oc2cc(O)c(O)c(O)c12`, in test [9], the Potency was 18.7 µM (active). Besides, the Potency entry in [12], in [10] and in test [11] was “inactive” in each case.

Take `CS(=O)(=O)N(Cc1ccco1)CC(O)Cn1c2ccccc2c2ccccc21` (configuration not stated): the Potency in [1] was 18.7 µM (active); in test [3], 20.9 µM (active); in [6] it was 16.6 µM (active); in test [11], 26.4 µM (active). The Potency entry in [2], in [5] and in [10] was “inactive” throughout.

`C[C@]12CCC3c4ccc(O)cc4CCC3C1CCC2=O` (some centres not stated): the Potency result in test [1], in test [2], in [3], in [6], in test [12] and in [7] was “inactive” in each case. Besides, the Potency in test [10] was 20.9 µM (active); in test [8] it was 26.4 µM (active); in test [11], 20.9 µM (active).

`NS(=O)(=O)c1ccc(NC2=CC(=O)c3ccccc3C2=O)cc1`: the Potency in test [9] was 4.69 µM (active); in [6] it was 14.8 µM (active). In addition, the Potency entry in [10], in [7] and in test [11] was “inactive” throughout.

As for `CC=CC[C@@H](C)C(=O)[C@H]1C(=O)N[C@@H](C(C)C)C(=O)N(C)CC(=O)N(C)[C@@H](CC(C)C)C(=O)N[C@@H](C(C)C)C(=O)N(C)[C@@H](CC(C)C)C(=O)N[C@@H](C)C(=O)N[C@H](C)C(=O)N(C)[C@@H](CC(C)C)C(=O)N(C)[C@@H](CC(C)C)C(=O)N(C)[C@@H](C(C)C)C(=O)N1C`, the Potency was 14.8 µM (active) in [9], 13.2 µM (active) in [10] and 14.8 µM (active) in [8].

As for `COc1ccc(C2Sc3ccccc3N(CCN(C)C)C(=O)C2OC(C)=O)cc1` (configuration not stated), the Potency in [1] and in test [5] was 16.6 µM (active) in each case. The Potency result in test [2], in test [3], in [4], in test [6], in test [12] and in test [10] was “inactive” each time. The Potency entry in test [7], in test [8] and in test [11] was “inactive” throughout.

Take `COC1CCC(N(C(=O)C2CCC(C)CC2)c2cc(C3=CCCCC3)sc2C(=O)O)CC1` (configuration not stated): the Potency entry in [1], in test [10], in test [7] and in test [11] was “inactive” in each case. The Potency in test [2] is 23.5 µM (active); in test [3] it was 20.9 µM (active); in test [4], 14.8 µM (active); in [6], 23.5 µM (active). Moreover, in [5], the viability (% of DMSO control) is 89.9% (active).

Take `COc1cccc([C@@H](C)NCCCc2ccccc2Cl)c1`: in [9], the viability was 122%. Besides, the Potency entry in test [10], in test [7] and in [11] was “inactive” each time.

Turning to `COc1cc(Nc2ncc(F)c(Nc3ccc4c(n3)NC(=O)C(C)(C)O4)n2)cc(OC)c1OC`, the Potency entry in test [1] and in test [11] was “inactive” throughout. For the same compound, the Potency is 1.66 µM (active) in test [2]; 1.66 µM (active) in test [4]; 0.59 µM (active) in test [5]; 1.05 µM (active) in test [6]; 4.18 µM (active) in test [10]; 5.9 µM (active) in test [7].

Turning to `CN1C[C@H]2c3ccccc3Oc3ccc(Cl)cc3[C@@H]2C1`, the Potency entry in test [1], in test [2], in [3], in test [10] and in test [7] was “inactive” each time. Also, the Potency was 4.18 µM (active) in test [4] and 11.8 µM (active) in test [12].

As for `N#CC1(c2ccc(NC(=O)c3cccnc3NCc3ccncc3)cc2)CCCC1`, the Potency entry in [1] and in [7] was “inactive” in each case. In addition, the Potency in test [2] was 18.7 µM (active); in test [3] it was 20.9 µM (active); in test [4] it was 14.8 µM (active); in test [6], 18.7 µM (active).

Regarding `O=C1Nc2ccc(Cl)cc2C(C#CC2CC2)(C(F)(F)F)O1` (configuration not stated), the Potency is 23.5 µM (active) in [1]; 16.6 µM (active) in test [3]; 16.6 µM (active) in test [4]; 23.5 µM (active) in test [6]; 23.5 µM (active) in test [12]; 20.9 µM (active) in test [8]. The Potency in test [11] was 20.9 µM (active).

Consider `CCCCCN(C)CCC(O)(P(=O)(O)O)P(=O)(O)O`, for which the Potency entry in [1], in test [2], in test [6], in test [12], in test [10] and in test [7] was “inactive” each time. Also, the Potency entry in [8] and in test [11] was “inactive” throughout.

Regarding `CCN(CC)CCOc1ccc(C(=C(Cl)c2ccccc2)c2ccccc2)cc1`, the Potency in test [1] is 16.6 µM (active); in [11], 10.5 µM (active). Moreover, the Potency entry in [7] is “inactive”.

For `Cc1cccc(Nc2nc(-c3ccncc3)cs2)c1`, in test [1], the Potency result was “inactive”. The Potency in [4] is 18.7 µM (active); in [6] it was 23.5 µM (active); in [7], 10.5 µM (active).

For the compound `O=C(O)CCC1CCC(c2cc(F)ccc2F)(S(=O)(=O)c2ccc(Cl)cc2)CC1` (configuration not stated), the Potency in test [1] was 6.62 µM (active); in test [12], 13.2 µM (active). Besides, the Potency entry in [6], in test [10] and in test [7] was “inactive” each time.

As usually defined, the viability is a read-out of living cells in per cent, often relative to untreated cells.
